This passage reports Potency results from PubChem BioAssay AID624202 (National Center for Advancing Translational Sciences (NCATS), 2012).

The structures appear in SMILES notation. About 4,000 (1.1%) of roughly 380,000 compounds were called active. Not shown: some 3% with an inconclusive outcome. Calls come from the whole dose curve; as a rule, active = well fitted activation curve with a large enough effect; inconclusive = small, poorly fitted or top-dose-only effect; inactive = no such curve, though single readings can be large or run the other way. The entries come from a sample that favours actives as a whole. A call without a number means that no potency is given here.
Potency is the fitted concentration of half-maximal effect.

This assay is described as follows: qHTS Assay to Identify Small Molecule Activators of BRCA1 Expression. Note: nearly all actives have a fitted effect of over 80% in size. As to conditions: MCF7-BRCA1-FFLuc reporter, luminescence, 48 h; series mostly up to 46.1 µM. In outline:
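Reporter cells (MCF7, BRCA1 promoter-firefly luciferase) received library compounds across a concentration series for 48 h. End-point luminescence was measured and concentration-effect curves derived after normalization.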
Regarding `CCOc1cc(C2c3c(-c4ccc(Br)cc4)n[nH]c3C(=O)N2c2ccc(Cl)cc2)ccc1O` (stereo not drawn), the Potency result is “inactive”.
To `Cc1sc2ncnc(N3CCC(C(=O)Nc4nc5ccc(Cl)cc5s4)CC3)c2c1C` belongs “inactive”.
To `CN(c1ccc(C(=O)N2CCc3ccccc3C2)cc1)S(C)(=O)=O` belongs “inactive”.
To `CCCNC(=O)C1CC(=O)N(c2ccc(OCc3ccccc3)cc2)C1` (stereo not drawn) belongs 3.16 µM (active); to `C/C(=C/c1ccccc1)C(=O)N1CCN(c2ccccc2)CC1`, “inactive”.
In the case of `CC(=O)c1cc(-c2ccccc2)n(CCC(=O)NC2CCCCCC2)c1C`, the Potency entry was “inactive”.
With `CC(C)=CCc1c(O)c(CC=C(C)C)c2occ(-c3ccc(O)cc3)c(=O)c2c1O`, the Potency entry is “inactive”.
As for `Cc1cccc(-c2nnc(SC(C)C(=O)Nc3ccccc3)n2C)c1` (stereo not drawn), the Potency entry was “inactive”.
To `CCOc1ccc(N(C)S(=O)(=O)c2cc(-c3cnc(C)o3)ccc2OC)cc1` belongs “inactive”.
With `CN1CCN(/[N+]([O-])=N/Oc2ccc([N+](=O)[O-])cc2[N+](=O)[O-])CC1` the entry was “inactive”; with `CC(C)(C)c1ccc(OC2=CS(=O)(=O)c3ccccc32)cc1`, 12.6 µM (active); with `COc1cc(-c2nnn(CC(=O)NCc3ccccc3)n2)cc(OC)c1OC`, “inactive”.
With `CCCCCn1c(CCCNC(=O)c2ccccc2OC)nc2ccccc21` the entry was “inactive”; with `CCC(C(=O)Nc1cc(OC)ccc1OC)n1c(=O)c(C(F)(F)F)nc2ccccc21` (stereo not drawn), “inactive”.
On to `CCCNC(=O)CCc1c(C)nc2c(c(C)nn2-c2ccc(C)cc2)c1C`, for which the Potency entry was “inactive”.
As to `CCCNC(=O)c1c(Cl)cnn1-c1ccc(C)cc1`, the Potency was 10 µM (active).
To `Cc1ccc(CCNC(=O)Cn2c(-c3cccs3)cc3cc(F)ccc32)cc1` belongs “inactive”; to `CC(C)c1ccc(OCC(O)CN2CCN(c3ccccn3)CC2)cc1` (stereo not drawn), “inactive”.
To `COc1cccc(OCc2cc(C(=O)N3CCN(C(=O)c4ccco4)CC3)no2)c1` belongs 11.2 µM (active); to `CCCCOC(=O)Nc1nnc(CC(=O)NCc2ccccc2)s1`, “inactive”.
With `CSc1ccc(CCNC(=O)c2cnn(-c3ccccc3)c2-n2cccc2)cc1` the entry was “inactive”.
Consider `N#CNC1=NCN(CCc2ccccc2)CN1`, for which the Potency result is “inactive”.
`CN(Cc1ccccc1)c1ncnc2onc(-c3ccc(F)cc3)c12`: the Potency entry was “inactive”.
With `COc1ccc(NC(=O)CSc2ccc(-c3ccco3)nn2)c(OC)c1` the entry was “inactive”; with `COCn1c(COc2ccccc2)nc2ccccc21`, 12.6 µM (active); with `COc1ccc(-n2c(C)nc3c(cnn3-c3ccc(F)cc3)c2=O)cc1`, “inactive”.
With `CC(C)(C)C1CCC(NC(=O)c2cnn3c2NC(=C2CC2)C=C3C(F)F)CC1` (stereo not drawn) the entry was “inactive”; with `CC(=O)Nc1ccc(S(=O)(=O)N2CCN(c3ccccc3)CC2)cc1`, “inactive”; with `CCOc1ccc(NC(=O)Cn2c(C)ccc(C#N)c2=O)cc1`, “inactive”.
For `COc1ccccc1N1CCN(C(=O)C2CCN(S(=O)(=O)c3c(C)noc3/C=C/c3ccc(C)cc3)CC2)CC1`, the Potency result was “inactive”.
To `Cc1ccc(NC(=O)N2CCC(O)(c3cccnc3)CC2)cc1` belongs “inactive”; to `O=C(Nc1ccc([N+](=O)[O-])cc1)c1cnn2c1NC(=C1CC1)C=C2C(F)F`, “inactive”; to `CCOc1cccc(OCCCOc2cccc3cccnc23)c1`, “inactive”.
Take `Fc1cc(F)c2nc(N3CCOCC3)sc2c1`: the Potency is 12.6 µM (active).
Turning to `Cc1cc(C)nc(NC(=O)Nc2ccccc2C(F)(F)F)n1`, the Potency entry was “inactive”.
With `COC(=O)c1ccc(CSc2nncn2C)cc1` the figure was 10 µM (active); with `COc1ccc(S(=O)(=O)n2nc(C)c(S(=O)(=O)N3CCCCCC3)c2C)cc1`, “inactive”.
To `Cn1c(SCC(=O)c2ccc(F)cc2)nnc1-c1ccccn1` belongs “inactive”; to `CN(CCOc1ccc(CC2SC(=O)NC2=O)cc1)c1ccccn1` (stereo not drawn), “inactive”.
To `COc1ccc(CNc2nc(-c3ccc(Cl)cc3)nn2C(=O)c2ccccc2)cc1` belongs “inactive”.
Regarding `Cc1cc(Cl)ccc1OCCCC(=O)NCc1ccccn1`, the Potency entry was “inactive”.
With `CSc1nc2ccc(NC(=O)c3c(F)cccc3F)cc2s1` the figure was 5.62 µM (active); with `CCOc1ccc(S(=O)(=O)N(CC(=O)NCCSCc2ccc(C)cc2)c2ccccc2)cc1`, “inactive”.
With `CCOC(=O)C(Cc1ccccc1)NC(=O)CCc1c(C)nc2c(c(C)nn2-c2ccc(C)c(C)c2)c1C` (stereo not drawn) the entry was “inactive”.
To `COc1cc(OC)c(C(=S)N2CCCC2)cc1OC` belongs “inactive”.
On to `Cc1ccccc1NC(=O)Cn1c(=O)n(CCc2ccccc2)c(=O)c2ccccc21`, for which the Potency result is “inactive”.
With `Cc1ccc(NC(=O)c2csc3c2CCCC3)cc1` the figure was 12.6 µM (active); with `COc1cccc(C(O)Cc2nc3ccccc3n2C)c1OC` (stereo not drawn), “inactive”.
To `Cc1ccccc1-c1nc(CS(=O)(=O)CC(=O)Nc2cc(Cl)cc(Cl)c2)c(C)o1` belongs “inactive”; to `COc1ccc(CCNC(=O)CCCCn2c(=O)c3ccccc3n(Cc3ccccc3)c2=O)cc1OC`, “inactive”.
To `O=C(CNC(=O)c1ccco1)NNC(=O)c1ccc(Br)cc1` belongs “inactive”; to `CCC(=O)Nc1ccc(C(=O)Nc2cc(C)on2)cc1`, “inactive”; to `Cc1ccc(C(=O)Nc2nc3ccc(Cl)cc3s2)o1`, 0.891 µM (active).
On to `Cn1cccc1C(=O)OCC(=O)c1ccc(Br)s1`, for which the Potency was 8.91 µM (active).
In the case of `O=C(O)CCC(=O)Nc1ccc(N2CCOCC2)cc1`, the Potency entry is “inactive”.
To `CCOC(=O)c1c(C)[nH]c(C)c1S(=O)(=O)N1CCC(C(=O)Nc2ccc(C)c(Cl)c2)CC1` belongs “inactive”.
To `CN(CCOc1ccccc1)C(=O)c1cc(COc2c(F)cccc2F)on1` belongs “inactive”; to `COc1ccc(CN2C(=O)C(NC(=O)c3cccc(C)c3)(C(F)(F)F)N=C2c2ccccc2)cc1` (stereo not drawn), “inactive”; to `O=C(NC1CCCC1)c1cc(-c2ccccc2)on1`, “inactive”.
For `O=C(c1ccc2c(c1)N(Cc1ccc(Cl)cc1)C(=O)c1ccccc1S2(=O)=O)N1CCCCC1`, the Potency result is “inactive”.
With `CCC(C)N(c1ccc(/C=C/c2ccnc3ccccc23)cc1)C(C)CC` (stereo not drawn) the entry was “inactive”; with `COc1ccc2nc(N3CCN(C(=O)c4ccc([N+](=O)[O-])o4)CC3)sc2c1`, “inactive”; with `CC(O)c1ccc(OCCN(C)c2ccccn2)cc1` (stereo not drawn), 11.2 µM (active).
With `O=C(C=CC(=O)Nc1ccc(F)cc1F)Nc1ccc(F)cc1F` the entry was “inactive”.
Consider `COc1ccc(Cl)cc1NC(=O)Cn1c(=O)c2ccccc2n2nncc12`, for which the Potency entry is “inactive”.
To `Cc1cnc(C(=O)OCC(=O)N2CCc3ccccc32)cn1` belongs “inactive”.
To `COc1ccc(C)cc1NC(=O)CCc1c(C)nn(-c2ccc(N3CCOCC3)nn2)c1C` belongs “inactive”.
As for `COc1cc(CN(C(=O)c2ccccc2Br)c2ccccn2)cc(OC)c1OC`, the Potency entry was “inactive”.
